From PubChem BioAssay
D2 ag-1: activates the human D2 dopamine receptor | P14416 | DiscoveRx PathHunter D2 beta-arrestin, luminescence, 90 min; 100% = 57 uM dopamine signal | activation, % (concentration not given with the values) | actives 0.084% (n = 360,000); in the data active = activation above about 40%; inconclusive = between about 15% and that limit
Target sequence (P14416 whole entry, looked up): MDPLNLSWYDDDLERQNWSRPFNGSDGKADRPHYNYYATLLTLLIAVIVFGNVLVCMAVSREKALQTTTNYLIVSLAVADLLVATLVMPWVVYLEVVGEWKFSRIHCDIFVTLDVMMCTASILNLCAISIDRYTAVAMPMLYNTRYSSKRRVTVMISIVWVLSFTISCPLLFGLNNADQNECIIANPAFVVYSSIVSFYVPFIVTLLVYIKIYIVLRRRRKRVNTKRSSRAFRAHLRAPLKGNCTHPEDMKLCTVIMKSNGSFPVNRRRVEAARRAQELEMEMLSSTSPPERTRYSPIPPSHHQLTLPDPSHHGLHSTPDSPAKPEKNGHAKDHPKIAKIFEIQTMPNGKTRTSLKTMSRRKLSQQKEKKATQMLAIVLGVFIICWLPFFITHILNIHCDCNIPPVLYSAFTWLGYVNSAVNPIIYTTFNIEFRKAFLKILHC
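Agonist mode: compounds alone added to overnight-plated D2 PathHunter cells for 90 min at 37 C, with 57 uM final dopamine (EC100) defining full response. Beta-arrestin recruitment detected by chemiluminescent reagent, read after 1 h at ambient temperature.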
D2 antag: antagonists of human D2 dopamine receptor | P14416 | HEK293 TREx D2 cells, calcium flux, dopamine EC80 | inhibition, % at 10 µM | actives 2% (n = 340,000) | AID 485344; in the data active = inhibition above about 30%; inactive = below that, where a call was filed; also: 0% is about no effect
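Compounds are added to dye-loaded, induced HEK293 T-REx cells coupled to calcium release via D2; after a 3 min kinetic read an EC80 dopamine stimulus is given and fluorescence is recorded for 3 more min.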
D2 ag-2: D2 dopamine receptor (human) agonism; P14416; actives 0.53% (n = 340,000); activation, % at 2 µM; HEK293 T-REx D2 cells, calcium flux agonist mode;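 active = activation over 3 SD above normal in the single-dose calcium agonist read, cut at about 30% in these data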; also: 0% is about no effect
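Calcium-flux readout, 1 cycle/sec over 180 s following compound pin transfer, in inducible HEK293 Trex D2 cells (force-coupled); dopamine controls included. Positive calcium responses during this window marked compounds as potential agonists.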
D2 PAM-1: positive allosteric modulators of human D2 dopamine receptor; P14416; DiscoveRx D2 beta-arrestin cells, luminescence, 90 min; 100% = 57 uM dopamine signal; potentiation, % (concentration not given with the values); actives 0.23% (n = 360,000); in the data active = potentiation above about 50%; inconclusive = mostly about 30% to 49%
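D2 cells co-treated with compound plus 50 nM dopamine (EC20) for 90 min at 37 deg C to detect potentiation. Beta-arrestin recruitment was read as enzyme-fragment luminescence after 1 h at ambient temperature. Full response was set by 57 uM dopamine.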
D2 PAM-2: positively modulates the human D2 dopamine receptor allosterically; P14416; HEK293 T-REx D2, calcium flux, EC20 dopamine potentiation; potentiation, % at 10 µM; actives 0.34% (n = 340,000); AID 485347;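 active = potentiation over 3 SD above the plate norm, cut at about 30% in these data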; also: 0% is about no effect
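Potentiation of an EC20 dopamine calcium response measured kinetically over 180 s, after a preceding 180 s compound-only read flagging agonists. Cells: inducible Hek293 Trex D2 line, 4000/well, cultured overnight at 30 C before dye loading.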
Starred values were filed as active, the others as inactive; ? = inconclusive; / = not tested or not shown. An excerpt weighted towards active compounds, which were near 2.4% of everything screened.

SMILES | D2 ag-1 | D2 antag | D2 ag-2 | D2 PAM-1 | D2 PAM-2
O=C(Nc1nc2c(s1)CN(Cc1ccccc1)CC2)c1cccc(S(=O)(=O)N2CCc3ccccc32)c1 | 0.9 | 40.8* | 8.9 | -3.9 | -20.0
COc1ccc(C2=NOC(C(=O)NC(C)(C)C)C2)cc1 (stereo not given) | -3.3 | -11.3 | 0.9 | -1.3 | 2.3
Cc1cccc(C(=O)OCC(=O)NN2C(=O)NC3(CCC(C)CC3)C2=O)c1O (stereo not given) | -0.3 | 30.6* | -0.4 | 6.2 | 5.9
CCOc1ccc(NS(=O)(=O)c2cc(NC(=O)CCS(=O)(=O)c3ccc(C)cc3)ccc2OC)cc1 | 0.1 | 32.9* | -0.3 | -29.1 | -16.6
CCCC(c1nnnn1CS(=O)(=O)c1ccc(C)cc1)N1CCN(c2ccc(F)cc2)CC1 (stereo not given) | -2.5 | 59.3* | 0.5 | -12.4 | /
COc1ccc(CCNC(=O)CN2C(=O)c3ccccc3S2(=O)=O)cc1 | -0.6 | 34.5* | 0.0 | -4.8 | 2.4
CCN1CCC[C@H]1CNC(=O)c1c(O)c(Cl)cc(Cl)c1OC | -7.2 | 76.0* | -2.3 | -27.0 | -27.0
CC(C)C(=O)N1CCC1(C)C(=O)Nc1ccc2[nH]ccc2c1 (stereo not given) | -6.9 | / | / | -5.8 | /
CCOC(=O)c1ccc(NC2=CC(=O)C(=O)c3ccccc32)cc1 | 9.8 | -7.8 | -0.3 | 111.8* | -6.2
Clc1ccc2nc(C3CCN(Cc4ccccc4)CC3)[nH]c2c1 | -1.5 | 52.5* | -1.1 | -18.3 | -18.0
S=C(NCc1ccco1)Nc1ccccc1 | 2.3 | 30.6* | -0.2 | -3.1 | 8.3
CCOc1ccc2nc(N3CCCC(C(=O)Nc4ccc(OC)c(Cl)c4)C3)sc2c1 (stereo not given) | / | / | / | / | 15.5
Cc1ccc(Cl)c(OCCCN(C)Cc2ccccc2)c1 | -3.6 | 63.5* | -0.3 | -24.0 | -21.8
Clc1ccc(-c2nnc(SCc3nc(-c4ccccc4)no3)o2)cc1 | -4.8 | 40.6* | 0.3 | -3.1 | -7.6
O=C(CN1C(=O)NC2(CCCC2)C1=O)Nc1cc(S(=O)(=O)N2CCOCC2)ccc1OCC(F)(F)F | 2.6 | -5.5 | 0.3 | 1.9 | 6.6
CCOc1cc(C)nc(N2CCN(C3CCCCC3)CC2)n1 | -1.1 | 40.1* | 0.6 | -18.4 | 7.1
CCCNC(=O)COC(=O)c1ccc(N2CCCC2)c([N+](=O)[O-])c1 | 0.3 | -8.1 | 0.8 | 2.8 | 0.2
Fc1ccc(Cn2c(-c3cccc(Br)c3)nc3ccccc32)cc1 | / | / | 2.0 | / | 4.0
Cc1cccc(C)c1NC(=O)C1CCCN1S(=O)(=O)c1ccc(-c2ccc(=O)[nH]n2)s1 (stereo not given) | -3.3 | -4.3 | 1.5 | 1.1 | 1.8
Cc1ccc(C)c(Cn2c(=O)cc(C)c3c(C)nn(-c4cccc(F)c4)c32)c1 | / | / | -0.9 | / | 11.4
COc1ccc(NC(=O)CSc2nnc(C)n2C2CC2)cc1S(=O)(=O)N1CCOCC1 | -0.6 | / | / | 3.1 | /
COc1ccc2oc3c(ccc[n+]3C)c(=O)c2c1 | -3.4 | / | / | -7.6 | /
O=C(CSc1nc2c([nH]c3ccccc32)c(=O)n1-c1ccc(F)cc1)N1CCCCCC1 | / | / | 1.2 | / | 4.2
COc1ccccc1/C=C/CN1CCC(Oc2cc(C(=O)NC3CC3)ccc2OC)CC1 | -5.1 | 59.2* | -0.8 | 0.7 | -20.5
O=C1CC(c2ccc(S(=O)(=O)NCc3ccccc3)cc2)CN1 (stereo not given) | -2.2 | 0.9 | 0.0 | -0.6 | 4.0
SMILES | D2 ag-1 | D2 antag | D2 ag-2 | D2 PAM-1 | D2 PAM-2
Cc1onc(-c2c(Cl)cccc2Cl)c1CO/N=C(\C#N)c1c(Cl)cccc1Cl | -3.6 | 30.1* | 1.0 | -3.6 | -2.9
O=C(NNC(=O)c1cccs1)c1ccc([N+](=O)[O-])cc1 | -3.2 | 61.3* | 1.0 | -9.2 | 2.1
COc1ccc(-c2cc3nc(NCc4ccc(C)cc4C)n(C)c(=O)c3s2)cc1OC | -1.5 | / | / | 2.4 | /
O=C(CCCn1c(=O)c2cccn2c2ccccc21)NCc1ccccc1Br | / | / | 0.1 | / | -12.4
CCOc1cccc(CN2CCC(n3nccc3NC(=O)C3CC3)CC2)c1O | -4.8 | -1.3 | -0.2 | -16.4 | 6.3
Cc1noc(C)c1C(=O)OCC(=O)NC1CC1 | -0.1 | -4.1 | 0.1 | -4.1 | 6.4
O=C(Nc1ccc(O)cc1C(=O)O)c1cccs1 | -0.6 | 34.6* | 0.0 | 9.5 | 25.2
COC(=O)Cn1c(SCc2ccccc2)nc2ccccc21 | -0.5 | -1.4 | -0.6 | -3.8 | 31.3*
COc1ccc(CN2CCN(Cc3ccc4ccccc4c3)CC2)cc1OC | -5.2 | 4.5 | 0.7 | -14.3 | -16.0
CCOc1ccc(NS(=O)(=O)c2ccc(OCC(=O)N3CCCC3)cc2)cc1 | 2.2 | 50.6* | 0.5 | 3.1 | 11.4
Cc1cc(O)ccc1C1(c2ccc(O)cc2C)OC(=O)c2ccccc21 | -0.7 | -2.8 | 0.2 | -2.6 | 6.6
O=C(CCSCCc1ccccn1)Nc1ccc(Cl)cc1 | / | / | 0.9 | / | 2.9
COCC(=O)Nc1ccc2c(c1)OCC(=O)N2Cc1ccc(C)cc1 | 0.2 | 2.3 | 0.6 | 0.1 | 5.6
CCOC(=O)c1c(NC(=O)COc2ccc3ccc(=O)oc3c2)sc(C(=O)N(C)C)c1C | 2.4 | 3.3 | 0.2 | 3.0 | -5.1
NC(=O)C(c1ccccc1)C1CCCCC1 (stereo not given) | -4.6 | 52.4* | 0.0 | -23.3 | -5.2
O=C(Nc1ccc2c(c1)CCCN2C(=O)c1ccco1)c1cc([N+](=O)[O-])ccc1Cl | 6.7 | 1.2 | 0.1 | 56.0* | -1.0
COc1ccc(Nc2nc(C(=O)N3CCc4cc(OC)c(OC)cc4C3)cs2)cc1 | 10.1 | 21.9 | -2.2 | 4.1 | -0.9
Cc1ccc(CNC(=O)Cn2cnc3cc([N+](=O)[O-])ccc3c2=O)cc1 | 1.0 | -0.8 | 0.9 | 53.9* | -22.3
COc1cc2nc(CN3CCN(S(=O)(=O)c4ccc(C)c(C)c4)CC3)[nH]c(=O)c2cc1OC | 4.9 | -10.0 | -0.5 | -2.9 | 32.3*
CC1CCN(CCCOc2ccc(Cl)cc2Br)CC1 | -5.3 | 33.5* | 0.0 | -29.4 | -26.1
Cc1cc(C)cc(NC(=O)CC(C)n2nc(C)cc2C)c1 (stereo not given) | / | / | 1.1 | / | -5.1
Cc1cc(C(=O)N2CCC2(C)C(=O)Nc2cc(C(C)(C)C)nn2C)nn1C (stereo not given) | 7.0 | / | / | -0.6 | /
CC(C)N(C(=O)CSc1nc2ccccc2n1Cc1ccccc1)C(C)C | -5.6 | -24.7 | -1.0 | -17.4 | 36.0*
COCc1cc(CN2CCN(CCCc3ccccc3)C(CCO)C2)ccc1OC (stereo not given) | -1.6 | 7.8 | 1.0 | -11.9 | -7.2
